Test results taken from PubChem BioAssay.
For part of these data: Measured potencies and affinities stand elsewhere. Activity calls are given as the source filed them. Unless noted, no rule for the calls is given here.

Assays:
[1] = antimalarial activity against Dd2 strain (AID 2302;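 active = growth inhibition above 50% at the single 2 µM test dose, taken to imply half-maximal potency below 2 µM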;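 also: 0% = DMSO untreated growth and 100% = chloroquine plus artemisinin killed control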); settings: P. falciparum Dd2 in RBCs, LDH growth readout, 72 h; at 2 µM; stronger effect = higher value
[2] = human hepatoma cell viability loss – ATP luminescence, cytotoxicity control for P. falciparum antimalarial project, primary screen (AID 2303;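 active = inhibition above 50%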;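 also: 0% = DMSO wells and 100% = digitonin-killed cells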); settings: HepG2 viability, 24-48 h, at 10 µM, stronger effect = higher value
[3] = target: L-lactate dehydrogenase (Plasmodium falciparum (isolate CDC / Honduras)) (UniProt Q27743); assay: PfLDH activity inhibition – cell lysate, 3D7 strain, counter-screen for P. falciparum growth inhibition project (AID 2304);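 also: 0% = vehicle and 100% = reference inhibitor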; settings: P. falciparum 3D7 crude extract, LDH APAD/NBT absorbance; at 2 µM; stronger effect = higher value
[4] = inhibition of 3D7 malaria parasite growth – strain 3D7 (AID 2306);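 also: 0% = DMSO wells and 100% = chloroquine plus artemisinin control wells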; settings: P. falciparum 3D7 erythrocytic growth, LDH absorbance, 72 h; at 2 µM; stronger effect = higher value
[5] = target: Calcium-dependent protein kinase 1 (Plasmodium falciparum (isolate 3D7)) (UniProt P62344); assay: PfCDPK1 kinase inhibitors, biochemical, TCAMS library (AID 1159585; cut-off not given, nearly all actives have IC50 up to about 0.98 µM;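 also: inhibitors leave more ATP so luminescence rises with inhibition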); settings: recombinant PfCDPK1, Kinase-Glo ATP depletion luminescence
[6] = target: Plasmodium falciparum protein kinase 6 (PK6, PF3D7_1337100) (UniProt Q8IDW1); assay: PfPK6 kinase inhibitors, biochemical, TCAMS library (AID 1159586); settings: recombinant PfPK6, Kinase-Glo ATP depletion luminescence
[7] = target: Protein kinase 7 (PK7), Plasmodium falciparum 3D7 (PF3D7_0213400) (UniProt Q7YTF7); assay: inhibition of Plasmodium PK7 catalytic activity – biochemical, TCAMS antimalarial set, Kinase-Glo luminescence (AID 1159587); settings: recombinant PfPK7, Kinase-Glo ATP depletion luminescence
[8] = target: Calcium-dependent protein kinase 4 (Plasmodium falciparum (isolate 3D7)) (UniProt Q8IBS5); assay: PfCDPK4 kinase inhibitors, biochemical, TCAMS library (AID 1159588; cut-off not given, nearly all actives have IC50 up to about 0.91 µM); settings: recombinant PfCDPK4, Kinase-Glo ATP depletion luminescence
Chain of Calcium-dependent protein kinase 4 (Plasmodium falciparum (isolate 3D7)) (Q8IBS5 whole entry, looked up): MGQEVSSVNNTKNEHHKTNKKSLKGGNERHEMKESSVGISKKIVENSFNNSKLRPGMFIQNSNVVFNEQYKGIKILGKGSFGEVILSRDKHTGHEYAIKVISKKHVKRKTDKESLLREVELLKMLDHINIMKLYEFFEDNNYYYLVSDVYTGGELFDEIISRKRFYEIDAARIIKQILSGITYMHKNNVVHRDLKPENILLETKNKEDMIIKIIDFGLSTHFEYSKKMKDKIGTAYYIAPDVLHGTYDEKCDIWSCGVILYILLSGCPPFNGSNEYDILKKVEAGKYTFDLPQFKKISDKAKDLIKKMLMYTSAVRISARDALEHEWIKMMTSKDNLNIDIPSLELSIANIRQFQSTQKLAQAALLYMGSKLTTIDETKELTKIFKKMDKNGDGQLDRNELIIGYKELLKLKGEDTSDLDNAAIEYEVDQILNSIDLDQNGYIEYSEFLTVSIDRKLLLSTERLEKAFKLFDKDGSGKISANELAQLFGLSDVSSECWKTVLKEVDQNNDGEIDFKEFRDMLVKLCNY

Chain of Calcium-dependent protein kinase 1 (Plasmodium falciparum (isolate 3D7)) (P62344 whole entry, looked up): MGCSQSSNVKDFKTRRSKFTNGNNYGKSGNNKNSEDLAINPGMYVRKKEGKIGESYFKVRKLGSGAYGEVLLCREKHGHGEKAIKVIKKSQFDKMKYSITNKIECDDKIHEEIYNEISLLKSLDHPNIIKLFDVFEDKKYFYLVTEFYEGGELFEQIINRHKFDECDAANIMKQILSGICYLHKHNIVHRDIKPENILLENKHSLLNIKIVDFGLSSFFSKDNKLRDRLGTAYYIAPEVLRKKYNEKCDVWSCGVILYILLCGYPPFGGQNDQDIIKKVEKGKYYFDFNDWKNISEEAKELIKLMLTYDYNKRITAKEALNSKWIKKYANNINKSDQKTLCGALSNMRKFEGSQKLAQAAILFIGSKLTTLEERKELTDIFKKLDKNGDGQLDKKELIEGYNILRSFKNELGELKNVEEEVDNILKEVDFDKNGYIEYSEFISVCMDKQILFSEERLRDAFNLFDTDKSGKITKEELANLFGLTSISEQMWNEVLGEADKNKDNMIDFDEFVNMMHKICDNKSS
Chain of Protein kinase 7 (PK7), Plasmodium falciparum 3D7 (PF3D7_0213400) (Q7YTF7 1-343): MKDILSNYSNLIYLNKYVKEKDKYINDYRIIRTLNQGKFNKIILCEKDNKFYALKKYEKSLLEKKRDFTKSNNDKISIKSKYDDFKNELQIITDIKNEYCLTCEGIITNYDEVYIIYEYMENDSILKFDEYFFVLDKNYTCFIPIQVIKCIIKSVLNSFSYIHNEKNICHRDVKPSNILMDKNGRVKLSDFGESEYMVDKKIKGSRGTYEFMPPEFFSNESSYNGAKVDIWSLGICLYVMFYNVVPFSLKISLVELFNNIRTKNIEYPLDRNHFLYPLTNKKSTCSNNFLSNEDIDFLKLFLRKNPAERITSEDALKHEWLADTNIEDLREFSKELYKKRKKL
Chain of L-lactate dehydrogenase (Plasmodium falciparum (isolate CDC / Honduras)) (Q27743 whole entry, looked up): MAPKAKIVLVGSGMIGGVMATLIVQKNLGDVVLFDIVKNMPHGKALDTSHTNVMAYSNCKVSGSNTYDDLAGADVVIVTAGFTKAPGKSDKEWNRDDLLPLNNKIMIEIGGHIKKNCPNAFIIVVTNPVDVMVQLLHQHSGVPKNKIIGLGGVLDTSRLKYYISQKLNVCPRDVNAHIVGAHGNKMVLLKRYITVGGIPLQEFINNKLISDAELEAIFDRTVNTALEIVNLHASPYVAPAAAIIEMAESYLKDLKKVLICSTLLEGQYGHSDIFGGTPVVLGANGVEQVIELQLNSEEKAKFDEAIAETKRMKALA
Chain of Plasmodium falciparum protein kinase 6 (PK6, PF3D7_1337100) (Q8IDW1 1-305): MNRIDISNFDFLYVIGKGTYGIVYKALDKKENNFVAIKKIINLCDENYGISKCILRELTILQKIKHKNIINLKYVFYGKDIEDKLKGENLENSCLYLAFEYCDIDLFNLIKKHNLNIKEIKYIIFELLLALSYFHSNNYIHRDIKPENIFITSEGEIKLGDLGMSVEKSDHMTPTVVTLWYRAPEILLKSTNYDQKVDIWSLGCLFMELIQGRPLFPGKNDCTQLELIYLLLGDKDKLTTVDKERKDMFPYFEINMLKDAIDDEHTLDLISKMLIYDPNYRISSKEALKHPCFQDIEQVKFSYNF

Cc1nc2nc(N)nc(N)c2c(C)c1Cc1ccc(C(N)=O)cc1
active: inhibition [2] 55% | growth inhibition [4] 97%
inactive: growth inhibition [1] -3% | inhibition [3] 3% | outcome [5] | outcome [6] | outcome [7] | outcome [8]

CN(C(=O)Cc1ccc(Cl)cc1)C1CCN(CCCCCNC(=O)/C=C/c2ccc(Cl)c(Cl)c2)CC1
inactive: growth inhibition [1] 16% | inhibition [3] -6% | outcome [5] | outcome [6] | outcome [7] | outcome [8]
active: inhibition [2] 69% | growth inhibition [4] 83%

CCn1ccc2c(N3CCCCS3(=O)=O)cc(C(=O)N[C@@H](Cc3ccccc3)[C@H](O)CNC3CCCCC3)cc21
inactive: inhibition [2] 1% | inhibition [3] 1% | outcome [5] | outcome [6] | outcome [7] | outcome [8]
active: growth inhibition [1] 98% | growth inhibition [4] 98%

COc1ccc(C2CCN(CCN3CCC(NC(=O)c4cccc(-c5ccncc5)c4)CC3)CC2)c(OC)c1
active: growth inhibition [4] 94%
inactive: growth inhibition [1] 24% | inhibition [2] 7% | inhibition [3] -6% | outcome [5] | outcome [6] | outcome [7] | outcome [8]

COc1cc2nc(NCc3ccc(S(N)(=O)=O)cc3)nc(Nc3ccc(Oc4ccccc4)cc3)c2cc1OC
active: growth inhibition [1] 100% | growth inhibition [4] 101%
inactive: inhibition [2] 14% | inhibition [3] -3% | outcome [5] | outcome [6] | outcome [7] | outcome [8]

CC(C)(C)SCC(O)Cn1c2ccc(Br)cc2c2cc(Br)ccc21 (configuration not stated)
inactive: inhibition [2] 4% | inhibition [3] 1% | outcome [5] | outcome [6] | outcome [7] | outcome [8]
active: growth inhibition [1] 79% | growth inhibition [4] 87%

Nc1nc2c(c(=O)[nH]1)-c1cccc(Br)c1CC2
active: inhibition [2] 66% | growth inhibition [4] 97%
inactive: growth inhibition [1] -3% | inhibition [3] 0% | outcome [5] | outcome [6] | outcome [7] | outcome [8]

COc1ccc2nc(C)cc(NN=Cc3ccc([N+](=O)[O-])cc3)c2c1
active: growth inhibition [1] 70% | growth inhibition [4] 103%
inactive: inhibition [2] -3% | inhibition [3] -5% | outcome [5] | outcome [6] | outcome [7] | outcome [8]

COc1cc([N+](=O)[O-])ccc1NC(=O)Nc1ccc(OC(F)(F)F)cc1
inactive: inhibition [2] 14% | inhibition [3] 3% | outcome [5] | outcome [6] | outcome [7] | outcome [8]
active: growth inhibition [1] 72% | growth inhibition [4] 84%

Cc1cccc2[nH]c(-c3ccc(-c4ccc(NC(=O)c5cncn5C)cc4)s3)nc12
active: growth inhibition [4] 102%
inactive: growth inhibition [1] 30% | inhibition [2] 49% | inhibition [3] 4% | outcome [5] | outcome [6] | outcome [7] | outcome [8]

Cc1cc(O)c(CN(C)Cc2ccc3c(c2)OCO3)cc1C(C)C
active: growth inhibition [1] 74% | growth inhibition [4] 98%
inactive: inhibition [2] 9% | inhibition [3] 0% | outcome [5] | outcome [6] | outcome [7] | outcome [8]

CNC(=O)NC1=NC(C)(C)N(OCCCOc2cc(Cl)c(Cl)cc2Cl)C(N)=N1
inactive: growth inhibition [1] 2% | inhibition [2] 7% | inhibition [3] -3% | outcome [5] | outcome [6] | outcome [7] | outcome [8]
active: growth inhibition [4] 97%

CCC(=O)c1c(C)n(-c2ncnc3c2nc(C)n3-c2ccc(C)cc2C)c2ccccc12
inactive: inhibition [2] -16% | inhibition [3] -2% | outcome [5] | outcome [6] | outcome [7] | outcome [8]
active: growth inhibition [1] 78% | growth inhibition [4] 96%

CC(C)N1CCN(c2ccc(OCCCN3CCN(c4cccc(Cl)c4Cl)CC3)c(C(F)(F)F)c2)CC1
inactive: growth inhibition [1] 37% | inhibition [3] 0% | outcome [5] | outcome [6] | outcome [7] | outcome [8]
active: inhibition [2] 79% | growth inhibition [4] 94%

COc1cc2nc(-c3ccccc3)nc(N3CCN(CC(=O)N4CCCC4)CC3)c2cc1OC
inactive: inhibition [2] 7% | inhibition [3] -1% | outcome [5] | outcome [6] | outcome [7] | outcome [8]
active: growth inhibition [1] 70% | growth inhibition [4] 84%

COc1cc(C)c(NC(=O)c2cccc3c(=O)c(C)c(-c4ccccc4)oc23)cc1OC
active: inhibition [2] 96% | growth inhibition [4] 86%
inactive: growth inhibition [1] 32% | inhibition [3] 2% | outcome [5] | outcome [6] | outcome [7] | outcome [8]

CCCCOc1ccc(-c2nc3ccccc3[nH]2)cc1
inactive: inhibition [2] 21% | inhibition [3] -1% | outcome [5] | outcome [6] | outcome [7] | outcome [8]
active: growth inhibition [1] 82% | growth inhibition [4] 86%

Cn1c(=O)c2cc(C(=O)NCCCN3CCCCCC3)sc2c2ccccc21
active: growth inhibition [1] 99% | growth inhibition [4] 99%
inactive: inhibition [2] 32% | inhibition [3] 0% | outcome [5] | outcome [6] | outcome [7] | outcome [8]

COc1ccc2nc(Nc3nc4ccncc4[nH]3)sc2c1
inactive: growth inhibition [1] 26% | inhibition [2] 8% | inhibition [3] 0% | outcome [5] | outcome [6] | outcome [7] | outcome [8]
active: growth inhibition [4] 88%

Cc1onc(-c2ccccc2)c1-c1nc(NCCC(c2ccccc2)c2ccccc2)no1
active: growth inhibition [1] 78% | growth inhibition [4] 100%
inactive: inhibition [2] -4% | inhibition [3] -7% | outcome [5] | outcome [6] | outcome [7] | outcome [8]

CC(C(=O)NC1CCN(c2ccnc(Nc3ccc(F)cc3)n2)C1)c1ccc(Cl)cc1 (configuration not stated)
inactive: inhibition [2] 17% | inhibition [3] -4% | outcome [5] | outcome [6] | outcome [7] | outcome [8]
active: growth inhibition [1] 90% | growth inhibition [4] 95%

COc1cc2ncnc(Nc3ccc(OCc4ccccc4)c(C(F)(F)F)c3)c2cc1OC
inactive: inhibition [2] 8% | inhibition [3] 3% | outcome [5] | outcome [6] | outcome [7] | outcome [8]
active: growth inhibition [1] 78% | growth inhibition [4] 101%

NC(N)=NN=CC(=O)Nc1ccc(Cl)c(C(F)(F)F)c1
inactive: growth inhibition [1] 0% | inhibition [2] -6% | inhibition [3] 0% | outcome [5] | outcome [6] | outcome [7] | outcome [8]
active: growth inhibition [4] 100%

CS(=O)(=O)c1ccc2c(c1)CCN(CCC1CCC(NC(=O)C(=Cc3ccc(Cl)cc3Cl)c3ccc(-c4ccccc4)cc3)CC1)CC2 (configuration not stated)
inactive: growth inhibition [1] 16% | inhibition [2] 33% | inhibition [3] -1% | outcome [5] | outcome [6] | outcome [7] | outcome [8]
active: growth inhibition [4] 81%

CCCCCCCN1CC[C@@H](C[C@H](N)Cc2ccnc3ccc(OC)cc23)[C@@H](CC)C1
active: growth inhibition [1] 51% | growth inhibition [4] 91%
inactive: inhibition [2] 33% | inhibition [3] -2% | outcome [5] | outcome [6] | outcome [7] | outcome [8]

Cc1cc(NC(=O)Nc2cccc(Cl)c2Cl)c2ccccc2n1
active: growth inhibition [4] 96%
inactive: growth inhibition [1] 25% | inhibition [2] -5% | inhibition [3] 1% | outcome [5] | outcome [6] | outcome [7] | outcome [8]

COc1ccc(CNc2nc(NCc3ccc(C(F)(F)F)cc3)c3cc(OC)c(OC)cc3n2)cc1OC
inactive: inhibition [3] -3% | outcome [5] | outcome [6] | outcome [7] | outcome [8]
active: growth inhibition [1] 100% | inhibition [2] 80% | growth inhibition [4] 103%

COc1cc2nc(NCCn3nc(C)cc3C)nc(NCCc3ccccc3)c2cc1OC
inactive: inhibition [2] 28% | inhibition [3] -3% | outcome [5] | outcome [6] | outcome [7] | outcome [8]
active: growth inhibition [1] 100% | growth inhibition [4] 103%

O=C(Nc1cccc(-c2nn3ccccc3c2-c2ccnc(Nc3ccccc3)n2)c1)c1c(F)cccc1F
inactive: inhibition [3] -6% | outcome [5] | outcome [6] | outcome [7] | outcome [8]
active: growth inhibition [1] 98% | inhibition [2] 69% | growth inhibition [4] 98%

OCCOCCNCc1cccc(C#Cc2cc3ncnc(Nc4ccc(OCc5cccc(F)c5)c(Cl)c4)c3s2)n1
inactive: growth inhibition [1] 46% | inhibition [2] 35% | inhibition [3] 0% | outcome [5] | outcome [6] | outcome [7] | outcome [8]
active: growth inhibition [4] 96%

COc1cc2nc(N3CCC(CNC(=O)c4ccc(NC(=O)c5ccc(Cl)cc5)cc4)CC3)nc(N)c2cc1OC
active: growth inhibition [1] 100% | inhibition [2] 98% | growth inhibition [4] 101%
inactive: inhibition [3] 0% | outcome [5] | outcome [6] | outcome [7] | outcome [8]

NC(N)=Nc1ccc(OCCCCCOc2ccc(N=C(N)N)cc2)cc1
inactive: inhibition [2] 12% | inhibition [3] -1% | outcome [5] | outcome [6] | outcome [7] | outcome [8]
active: growth inhibition [1] 100% | growth inhibition [4] 99%

O=C(/C=C/c1ccc(Cl)c(Cl)c1)NCCCCN1CCCN(C(=O)Nc2ccc(F)c(Cl)c2)CC1
inactive: growth inhibition [1] 2% | inhibition [3] 1% | outcome [5] | outcome [6] | outcome [7] | outcome [8]
active: inhibition [2] 69% | growth inhibition [4] 87%

O=C(NCc1cccc(F)c1)Nc1ccc(-c2ccc(-c3nc4ccc(C(F)(F)F)cc4[nH]3)cc2)cc1
active: growth inhibition [4] 100%
inactive: growth inhibition [1] 24% | inhibition [2] 46% | inhibition [3] 0% | outcome [5] | outcome [6] | outcome [7] | outcome [8]

Cc1noc(C)c1-c1cccc(CNCc2ccc(-c3ccc(-c4nc5c(C)cccc5[nH]4)cc3)cc2)c1
inactive: inhibition [2] 28% | inhibition [3] 5% | outcome [5] | outcome [6] | outcome [7] | outcome [8]
active: growth inhibition [1] 95% | growth inhibition [4] 102%

COc1ccc2nc(C)cc(NN=Cc3cccc(Cl)c3)c2c1
active: growth inhibition [1] 100% | growth inhibition [4] 101%
inactive: inhibition [2] 13% | inhibition [3] 7% | outcome [5] | outcome [6] | outcome [7] | outcome [8]

COc1ccc2nccc([C@@H](O)CN3CCC(NCCNc4cccc(F)c4)CC3)c2c1
active: growth inhibition [1] 73% | growth inhibition [4] 98%
inactive: inhibition [2] 11% | inhibition [3] 0% | outcome [5] | outcome [6] | outcome [7] | outcome [8]

CCCc1cc(NC2CCN(C)CC2)nc(Nc2ccc(F)cc2)n1
active: growth inhibition [4] 95%
inactive: growth inhibition [1] 16% | inhibition [2] 20% | inhibition [3] -7% | outcome [5] | outcome [6] | outcome [7] | outcome [8]

O=C(/C=C/c1ccc(Cl)c(Cl)c1)NCC1CCN(Cc2ccc(O)cc2)CC1
inactive: growth inhibition [1] -3% | inhibition [2] 4% | inhibition [3] 6% | outcome [5] | outcome [6] | outcome [7] | outcome [8]
active: growth inhibition [4] 98%
